PubChem BioAssay
Calls of active or inactive are those of the source.

Assays:
[1] = test system: PRMT1 (protein arginine N-methyltransferase 1); assay: small molecules binding arginine methyltransferase PRMT1 – biochemical, small-molecule microarray, 635 nm fluorescence, primary screen (AID 1088); settings: higher = more signal;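 also: binding of Prmt1 protein to compounds spotted on small-molecule microarray slides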
[2] = growth effects on S. cerevisiae YJM789 – YJM789 clinical isolate, OD600, 24 h, basal, primary screen (AID 1089); settings: higher = more signal, called active from +8 up or from −8 down;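 also: growth of clinical yeast isolate S. cerevisiae YJM 789 seeded 1000 cells per well; test concentration not given here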
[3] = S. pombe growth modifiers, basal conditions – strain 972, OD600, 24 h, no modulator, primary screen (AID 1090);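 also: basal condition with compound alone and no growth modifier present; test concentration not given here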; settings: S. pombe 972 growth, higher = more signal, called active from +8 up or from −8 down
[4] = budding yeast growth modifiers under rapamycin – strain BY4716, OD600, 96 h, primary screen (AID 1091); also: test concentration not given here; settings: S. cerevisiae BY4716 + rapamycin, higher = more signal, called active from +8 up or from −8 down
[5] = target: Torsin-1A-interacting protein 2 (Homo sapiens) (UniProt Q8NFQ8); assay: small molecules binding lysate-expressed LULL1 – cell lysate, human LULL1 lysate, 635/667 nm fluorescence, primary screen (AID 1092); settings: small-molecule microarray, hLULL1 lysate binding, 635 nm fluorescence; higher = more signal;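 also: probe is lysate of COS7 cells overexpressing human LULL1; score merges per-feature 667 nm fluorescence with signal-to-noise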
Sequence of Torsin-1A-interacting protein 2 (Homo sapiens) (Q8NFQ8 whole entry, looked up): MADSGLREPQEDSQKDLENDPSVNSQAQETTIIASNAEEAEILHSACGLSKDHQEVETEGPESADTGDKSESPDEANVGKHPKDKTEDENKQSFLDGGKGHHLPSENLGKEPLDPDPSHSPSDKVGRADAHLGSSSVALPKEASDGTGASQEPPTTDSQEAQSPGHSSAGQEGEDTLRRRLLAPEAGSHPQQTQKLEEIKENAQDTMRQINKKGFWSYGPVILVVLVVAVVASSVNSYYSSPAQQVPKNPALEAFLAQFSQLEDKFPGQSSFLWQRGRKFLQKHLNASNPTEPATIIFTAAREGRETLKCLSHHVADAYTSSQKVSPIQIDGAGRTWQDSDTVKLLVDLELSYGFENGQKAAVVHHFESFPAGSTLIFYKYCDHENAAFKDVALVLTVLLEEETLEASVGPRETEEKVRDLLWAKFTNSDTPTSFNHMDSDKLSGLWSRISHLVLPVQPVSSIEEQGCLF

[6] = optical density change of DRC41 E. coli – strain DRC41, OD650, 24 h, E. coli filamentation project, primary screen (AID 1093);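 also: MC1000 strain lacking acrAB efflux and sulA so SOS filamentation is blocked; test concentration not given here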; settings: E. coli DRC41 growth, higher = more signal, called active from +8 up or from −8 down
[7] = probe aLefty2 binding to arrayed compounds – biochemical, biotinylated probe, 635/667 nm fluorescence, primary screen (AID 1094); settings: small-molecule microarray, higher = more signal;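 also: score merges spot fluorescence near 667 nm with spot signal-to-noise ratio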
[8] = test system: Noggin (protein binding on small-molecule microarray); assay: small molecules binding Noggin protein – biochemical, 635/667 nm fluorescence, primary screen (AID 1095); settings: 635 nm fluorescence, higher = more signal;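 also: score merges 667 nm feature fluorescence with signal to noise over triplicate slides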
[9] = target: Neurogenic locus notch homolog protein 3 (Homo sapiens) (UniProt Q9UM47); assay: small molecules binding NOTCH3 protein – biochemical, 635/667 nm fluorescence, primary screen (AID 1096); settings: small-molecule microarray, 635 nm fluorescence, higher = more signal
Sequence of Neurogenic locus notch homolog protein 3 (Homo sapiens) (Q9UM47 whole entry, looked up): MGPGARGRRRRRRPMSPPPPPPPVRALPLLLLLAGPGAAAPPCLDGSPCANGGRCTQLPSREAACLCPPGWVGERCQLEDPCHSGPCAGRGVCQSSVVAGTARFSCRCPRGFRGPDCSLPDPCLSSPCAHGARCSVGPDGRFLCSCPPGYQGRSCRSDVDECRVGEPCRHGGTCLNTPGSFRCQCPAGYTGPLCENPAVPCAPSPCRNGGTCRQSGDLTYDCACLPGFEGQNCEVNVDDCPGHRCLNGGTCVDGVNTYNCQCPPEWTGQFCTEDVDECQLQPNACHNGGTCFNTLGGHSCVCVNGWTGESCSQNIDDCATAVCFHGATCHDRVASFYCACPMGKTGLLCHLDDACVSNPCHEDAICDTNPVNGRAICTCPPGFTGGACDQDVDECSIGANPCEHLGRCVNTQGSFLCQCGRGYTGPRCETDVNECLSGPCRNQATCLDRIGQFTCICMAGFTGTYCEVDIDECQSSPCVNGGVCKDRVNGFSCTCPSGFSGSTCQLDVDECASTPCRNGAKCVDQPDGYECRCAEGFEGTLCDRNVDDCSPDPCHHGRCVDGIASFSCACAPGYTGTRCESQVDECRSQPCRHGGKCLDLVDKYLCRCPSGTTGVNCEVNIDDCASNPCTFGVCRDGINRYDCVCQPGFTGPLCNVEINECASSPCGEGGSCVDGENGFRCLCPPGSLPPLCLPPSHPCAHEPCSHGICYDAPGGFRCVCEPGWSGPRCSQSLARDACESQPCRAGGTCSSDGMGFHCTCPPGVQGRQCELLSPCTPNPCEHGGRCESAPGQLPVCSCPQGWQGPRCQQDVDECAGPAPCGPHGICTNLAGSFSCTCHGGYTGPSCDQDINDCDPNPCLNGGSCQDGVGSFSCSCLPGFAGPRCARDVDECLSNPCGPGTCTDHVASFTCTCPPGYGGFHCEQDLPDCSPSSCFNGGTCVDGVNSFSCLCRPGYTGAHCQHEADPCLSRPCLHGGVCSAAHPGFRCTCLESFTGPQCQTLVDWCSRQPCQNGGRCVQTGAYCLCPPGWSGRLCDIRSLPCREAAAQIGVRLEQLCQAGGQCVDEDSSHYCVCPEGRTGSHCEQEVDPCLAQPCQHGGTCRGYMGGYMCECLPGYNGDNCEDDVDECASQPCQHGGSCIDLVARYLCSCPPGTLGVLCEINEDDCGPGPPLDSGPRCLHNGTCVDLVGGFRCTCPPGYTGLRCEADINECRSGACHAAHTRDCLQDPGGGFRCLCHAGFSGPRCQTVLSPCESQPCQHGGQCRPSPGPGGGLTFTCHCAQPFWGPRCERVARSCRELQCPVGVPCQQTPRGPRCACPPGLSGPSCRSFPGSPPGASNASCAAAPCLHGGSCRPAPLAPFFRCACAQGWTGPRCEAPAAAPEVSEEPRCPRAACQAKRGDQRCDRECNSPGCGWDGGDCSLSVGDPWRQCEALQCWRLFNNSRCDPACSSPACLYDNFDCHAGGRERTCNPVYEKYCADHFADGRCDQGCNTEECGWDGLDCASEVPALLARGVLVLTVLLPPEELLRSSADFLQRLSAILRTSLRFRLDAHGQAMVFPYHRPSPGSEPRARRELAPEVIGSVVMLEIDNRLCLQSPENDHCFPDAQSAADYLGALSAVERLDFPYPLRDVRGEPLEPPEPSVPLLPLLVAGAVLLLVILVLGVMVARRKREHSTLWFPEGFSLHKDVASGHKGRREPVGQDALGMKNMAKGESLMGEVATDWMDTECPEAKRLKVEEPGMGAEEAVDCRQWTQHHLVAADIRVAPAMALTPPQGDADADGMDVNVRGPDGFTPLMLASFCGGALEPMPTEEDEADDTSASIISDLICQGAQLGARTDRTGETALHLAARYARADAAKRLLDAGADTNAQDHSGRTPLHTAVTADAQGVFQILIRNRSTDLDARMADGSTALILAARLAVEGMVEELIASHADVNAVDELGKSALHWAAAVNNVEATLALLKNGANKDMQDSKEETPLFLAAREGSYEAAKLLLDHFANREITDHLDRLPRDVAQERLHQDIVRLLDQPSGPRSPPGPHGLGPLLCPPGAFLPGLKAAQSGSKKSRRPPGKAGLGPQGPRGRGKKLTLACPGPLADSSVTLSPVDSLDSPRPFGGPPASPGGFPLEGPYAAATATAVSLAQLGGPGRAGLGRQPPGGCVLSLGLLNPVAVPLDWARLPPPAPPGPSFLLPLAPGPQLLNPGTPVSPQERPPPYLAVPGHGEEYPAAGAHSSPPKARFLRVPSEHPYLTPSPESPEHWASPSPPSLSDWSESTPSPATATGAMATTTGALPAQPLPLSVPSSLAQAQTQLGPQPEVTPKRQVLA

[10] = probe aEGFR binding to arrayed compounds – biochemical, biotinylated probe, 635/667 nm fluorescence, primary screen (AID 1097); settings: small-molecule microarray, higher = more signal;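 also: probe is a biotinylated anti-EGFR antibody binding compounds printed on slides; score combines fluorescence near 667 nm and signal to noise of each spot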
[11] = test system: Plasmodium falciparum Sir2 (PF13_0152, Sir2A); assay: Plasmodium falciparum Sir2A binding compounds – biochemical, small-molecule microarray, 635 nm fluorescence, primary screen (AID 1098); settings: fluorescence 635 nm, higher = more signal;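 also: score merges spot fluorescence intensity with its signal-to-noise ratio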
[12] = probe aDKK1 binding to arrayed compounds – biochemical, biotinylated probe, 635/667 nm fluorescence, primary screen (AID 1099); settings: small-molecule microarray, higher = more signal;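 also: score merges 667nm spot fluorescence with signal to noise across triplicate slides; reference of the scale not given here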
[13] = probe aCHRDL2 binding to arrayed compounds – biochemical, biotinylated probe, 635/667 nm fluorescence, primary screen (AID 1100); settings: small-molecule microarray, higher = more signal
[14] = change in splice reporter luminescence, either direction, cell-based, HEK293, spliceosome inhibition project, primary screen (AID 1101); settings: HEK293 splicing luciferase reporter, 24 h, higher = more signal, called active from +8 up or from −8 down;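 also: HEK293 cells carrying a splicing-competent luciferase reporter gene; test concentration not given here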
[15] = target: Fibroblast growth factor 10 (Homo sapiens) (UniProt O15520); assay: compounds binding fibroblast growth factor 10 – biochemical, small-molecule microarray, 635 nm fluorescence, primary screen (AID 1102); settings: FGF10 binding, fluorescence 635 nm, higher = more signal
Sequence of Fibroblast growth factor 10 (Homo sapiens) (O15520 whole entry, looked up): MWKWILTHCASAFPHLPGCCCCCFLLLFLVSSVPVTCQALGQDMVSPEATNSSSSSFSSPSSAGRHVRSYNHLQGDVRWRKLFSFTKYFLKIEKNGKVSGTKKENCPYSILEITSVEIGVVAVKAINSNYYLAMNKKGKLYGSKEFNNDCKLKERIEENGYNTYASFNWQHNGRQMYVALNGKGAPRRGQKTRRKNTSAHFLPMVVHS

[16] = test system: glycogen synthase kinase-3 (GSK3A per assay name; protocol says GSK3B); assay: compounds binding glycogen synthase kinase-3 – biochemical, small-molecule microarray, 635 nm fluorescence, GSK3A, primary screen (AID 1103); settings: fluorescence 635 nm, higher = more signal; also: the record names both GSK3A and GSK3B
[17] = target: Epidermal growth factor receptor (Homo sapiens) (UniProt P00533); assay: compounds binding epidermal growth factor receptor – biochemical, small-molecule microarray, 635 nm fluorescence, primary screen (AID 1104); settings: EGFR binding, higher = more signal;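 also: score merges 667 nm emission intensity with spot signal to noise over triplicate slides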
Sequence of Epidermal growth factor receptor (Homo sapiens) (P00533 whole entry, looked up): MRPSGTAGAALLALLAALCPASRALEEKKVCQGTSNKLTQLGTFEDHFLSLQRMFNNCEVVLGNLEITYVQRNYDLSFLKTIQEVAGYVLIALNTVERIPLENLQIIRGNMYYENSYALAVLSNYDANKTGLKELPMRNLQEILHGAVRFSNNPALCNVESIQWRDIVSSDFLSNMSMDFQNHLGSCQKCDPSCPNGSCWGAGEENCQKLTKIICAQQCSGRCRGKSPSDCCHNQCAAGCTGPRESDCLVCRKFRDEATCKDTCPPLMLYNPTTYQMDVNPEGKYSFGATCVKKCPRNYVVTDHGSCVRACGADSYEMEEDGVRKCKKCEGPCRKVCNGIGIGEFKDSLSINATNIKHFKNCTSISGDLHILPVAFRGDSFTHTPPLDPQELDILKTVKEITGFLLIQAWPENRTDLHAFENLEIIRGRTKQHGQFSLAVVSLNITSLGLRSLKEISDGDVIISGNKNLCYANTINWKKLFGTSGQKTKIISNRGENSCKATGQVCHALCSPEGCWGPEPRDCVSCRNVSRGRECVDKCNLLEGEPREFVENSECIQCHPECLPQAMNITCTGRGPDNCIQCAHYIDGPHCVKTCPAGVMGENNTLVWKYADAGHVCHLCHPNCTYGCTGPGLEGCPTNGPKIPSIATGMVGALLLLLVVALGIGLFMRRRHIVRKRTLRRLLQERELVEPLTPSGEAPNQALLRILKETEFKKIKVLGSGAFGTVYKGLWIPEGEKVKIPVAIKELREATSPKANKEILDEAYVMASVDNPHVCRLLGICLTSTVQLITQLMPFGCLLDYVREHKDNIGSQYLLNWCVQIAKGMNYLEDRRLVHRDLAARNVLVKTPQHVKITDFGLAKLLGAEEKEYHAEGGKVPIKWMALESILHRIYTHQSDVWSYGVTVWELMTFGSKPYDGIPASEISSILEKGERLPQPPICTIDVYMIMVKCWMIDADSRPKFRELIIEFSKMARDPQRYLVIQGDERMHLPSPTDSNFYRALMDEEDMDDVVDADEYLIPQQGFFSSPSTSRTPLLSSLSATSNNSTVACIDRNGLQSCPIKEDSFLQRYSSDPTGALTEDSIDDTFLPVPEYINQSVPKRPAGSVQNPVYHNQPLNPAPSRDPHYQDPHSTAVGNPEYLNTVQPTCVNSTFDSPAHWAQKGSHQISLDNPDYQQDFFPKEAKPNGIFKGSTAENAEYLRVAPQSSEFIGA

[18] = target: Follistatin-related protein 3 (Homo sapiens) (UniProt O95633); assay: compounds binding follistatin-related protein 3 – biochemical, small-molecule microarray, 635 nm fluorescence, primary screen (AID 1105); settings: FSTL3 binding, higher = more signal;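 also: score merges emission near 667 nm and signal to noise per printed spot across three slides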
Sequence of Follistatin-related protein 3 (Homo sapiens) (O95633 whole entry, looked up): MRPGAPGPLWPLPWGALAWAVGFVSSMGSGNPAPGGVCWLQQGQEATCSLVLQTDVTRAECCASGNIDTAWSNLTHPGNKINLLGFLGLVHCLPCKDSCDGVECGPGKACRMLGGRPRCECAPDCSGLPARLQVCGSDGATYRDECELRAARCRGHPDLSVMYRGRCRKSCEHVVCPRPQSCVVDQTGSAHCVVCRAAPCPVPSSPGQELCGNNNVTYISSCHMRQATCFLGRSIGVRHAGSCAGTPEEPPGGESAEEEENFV

[19] = target: Dickkopf-related protein 1 (Homo sapiens) (UniProt O94907); assay: small molecules binding DKK1 protein – biochemical, small-molecule microarray, 635 nm fluorescence scan, primary screen (AID 1106); settings: higher = more signal;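 also: score merges emission near 667 nm with signal to noise over three replicate slides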
Sequence of Dickkopf-related protein 1 (Homo sapiens) (O94907 whole entry, looked up): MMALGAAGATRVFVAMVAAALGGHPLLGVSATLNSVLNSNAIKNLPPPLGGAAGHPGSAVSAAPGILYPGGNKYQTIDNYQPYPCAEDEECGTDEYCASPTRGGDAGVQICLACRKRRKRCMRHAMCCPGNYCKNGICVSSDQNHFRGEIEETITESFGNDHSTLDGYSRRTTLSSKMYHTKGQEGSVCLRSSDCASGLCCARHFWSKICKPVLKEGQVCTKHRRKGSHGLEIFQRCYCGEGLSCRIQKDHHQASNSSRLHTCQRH

[20] = test system: Inhibin beta A chain (activin A); assay: small molecules binding activin A – biochemical, small-molecule microarray, 635 nm fluorescence scan, primary screen (AID 1107); settings: INHBA, higher = more signal;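 also: mouse activin A protein probed at 4.33 µg/mL on printed slides; score merges bound-protein fluorescence near 667 nm with spot signal-to-noise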

Row | SMILES | composite z-score [1] | z-score [2] | z-score [3] | z-score [4] | composite z-score [5] | z-score [6] | composite z-score [7] | composite z-score [8] | composite z-score [9] | composite z-score [10] | composite z-score [11] | composite z-score [12] | composite z-score [13] | z-score [14] | composite z-score [15] | composite z-score [16] | composite z-score [17] | composite z-score [18] | composite z-score [19] | composite z-score [20]
1 | COc1ccc(COC(=O)NN=C2C[C@@H](O)[C@@H](O)[C@@H]3[C@@H]4C(=O)N([C@@H](C)c5ccccc5)C(=O)[C@@H]4CC[C@H]23)cc1 | -0.517 | -0.21 (inactive) | -0.0145 (inactive) | -0.556 (inactive) | 0.621 | 0.92 (inactive) | 0.484 | -0.245 | -0.184 | -0.137 | -0.25 | -0.121 | 1.4 | 0.445 (inactive) | -0.227 | -0.721 | -0.587 | -0.131 | -0.769 | 0.541
2 | COc1ccc(OC[C@@H](CO)OC)cc1 | -0.601 | -0.368 (inactive) | -0.199 (inactive) | -0.302 (inactive) | -0.0777 | 0.418 (inactive) | -0.185 | 0.802 | -0.176 | -0.0381 | -0.276 | -0.233 | -0.401 | 1.18 (inactive) | 0.428 | 0.405 | 0.202 | 0.475 | 0.321 | 0.512
3 | CCN1C(=O)[C@H]2[C@H]3[C@H](O)[C@H](O)CC(=NOCC=C(C)CCC=C(C)C)[C@@H]3CC[C@H]2C1=O | 1.4 | -0.56 (inactive) | -1.86 (inactive) | -1.3 (inactive) | 0.915 | 0.756 (inactive) | -0.0973 | 0.962 | 1.08 | 0.095 | 0.882 | -0.214 | -0.717 | 0.486 (inactive) | 1.21 | 0.938 | 1.53 | 0.972 | 1.16 | 1.18
4 | COC(=O)[C@@H]1CC[C@H](C)[C@@H](c2ccc(C)cc2)N1C(=O)c1ccc(C=NOC[C@@H](O)[C@H]2O[C@@H]3OC(C)(C)O[C@@H]3[C@H]2O)cc1 | 0.886 | -1.17 (inactive) | 0.459 (inactive) | -0.431 (inactive) | 1.23 | 1.6 (inactive) | -0.0916 | 0.159 | 1.14 | 0.0453 | 0.402 | 0.0861 | -0.357 | 0.569 (inactive) | 0.696 | 0.479 | 0.54 | 0.543 | 0.595 | 0.101
5 | COC(=O)[C@@H]1CC[C@H](C)[C@@H](c2ccc(C)cc2)N1C(=O)c1ccc(C=NO[C@@H](C)c2cc(-c3c(C)cc(C)cc3C)no2)cc1 | 1.05 | -0.0984 (inactive) | 0.358 (inactive) | 0.612 (inactive) | 0.919 | 0.328 (inactive) | -0.0727 | 0.3 | 0.35 | -0.165 | 0.321 | -0.12 | -0.144 | -1.04 (inactive) | 0.418 | 0.738 | 0.51 | 0.242 | 0.675 | 0.598
6 | CC(C)CON=C1C[C@@H](O)[C@@H](O)[C@@H]2[C@@H]3C(=O)N(C(C)(C)C)C(=O)[C@@H]3CC[C@@H]12 | 1.37 | 0.118 (inactive) | -0.182 (inactive) | -0.147 (inactive) | -0.495 | 0.222 (inactive) | -0.317 | 1.02 | -0.269 | -0.0638 | 1.08 | -0.58 | -1.35 | -1.15 (inactive) | 0.156 | 1.25 | 0.85 | 0.85 | 1.95 | 0.418
7 | CCC1=NOC(CCC2CC(OC(=O)NCc3cccc4c3OCO4)CC3(CCCC(COC(=O)NCCc4ccc(Cl)cc4)O3)O2)C1 (stereo not given) | 0.616 | -0.57 (inactive) | 0.232 (inactive) | 0.407 (inactive) | 1.59 | 0.812 (inactive) | -0.186 | 0.379 | -0.165 | -0.125 | 0.354 | -0.0936 | -0.341 | 0.116 (inactive) | 1.41 | 0.173 | -0.0917 | 0.147 | 0.119 | 0.0081
8 | CCCNC(=O)OC[C@H]1O[C@H](CCON=C2C[C@@H](O)[C@@H](O)[C@@H]3[C@@H]4C(=O)N(CC)C(=O)[C@@H]4CC[C@@H]23)C=C[C@@H]1Oc1ccc(OC)cc1 | 1.07 | -0.284 (inactive) | -0.0922 (inactive) | -0.768 (inactive) | 1.04 | 0.536 (inactive) | -0.0932 | 0.64 | 1.05 | -0.0605 | 0.874 | -0.04 | -0.39 | 0.264 (inactive) | 0.55 | 1.05 | 0.611 | 1.07 | 1.35 | 0.157
9 | CCOC(=O)[C@H](Cc1ccccc1)NC(=O)CCC1CC(OC(=O)NCc2ccc3c(c2)OCO3)CC2(CCCC(COC(=O)NCCc3ccc(Cl)cc3)O2)O1 (stereo not given in full) | 1.55 | -1.93 (inactive) | -0.616 (inactive) | 0.376 (inactive) | 1.78 | -0.698 (inactive) | -0.148 | 0.819 | 1.16 | -0.081 | 0.667 | -0.188 | -0.509 | -2.3 (inactive) | 0.471 | 1.27 | 0.549 | 0.69 | 0.531 | 0.0209
10 | CO[C@@H]1COC(=O)[C@H](CCSC)NC(=O)CC=C[C@@H](C)COC(=O)[C@@H]2CCCN2C(=O)CC=C[C@H]1C | 0.888 | -0.0153 (inactive) | -1.33 (inactive) | -0.495 (inactive) | -0.389 | -0.135 (inactive) | -0.261 | 0.862 | 0.468 | -0.0675 | 0.275 | -0.337 | -0.584 | -0.595 (inactive) | 0.779 | 0.745 | 0.898 | 0.909 | 1.01 | 0.4
